This is a sample that favours compounds with a hit; in the whole collection about 2.7% have one here.
pPAFAH FP inh – pPAFAH enzyme inhibitors, primary screen, biochemical, fluorescence polarization, human | actives 1.5% (n = 330,000) | Platelet-activating factor acetylhydrolase (Homo sapiens), Q13093 | recombinant pPAFAH, FP-rhodamine probe fluorescence polarization | AID 463082, 2010 | inhibition, % at 3.39 µM;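 active = inhibition above the mean inhibition across the screen plus 3 SD, cut at about 25% in these data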;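 note: inhibitors block binding of the rhodamine activity-based probe so polarization drops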
PAFAH1B3 FP inh – PAFAH1B3 enzyme inhibitors, primary screen, biochemical, fluorescence polarization, human | Platelet-activating factor acetylhydrolase IB subunit alpha1 (Homo sapiens), Q15102 | recombinant PAFAH1B3, FP-rhodamine probe | inhibition, % at 3.39 µM | actives 0.28% (n = 340,000) | AID 492972, 2010;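 active = inhibition above the screen-wide average of all tested compounds plus 3 SD, cut at about 25% in these data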
Target sequence (Q15102 whole entry, looked up): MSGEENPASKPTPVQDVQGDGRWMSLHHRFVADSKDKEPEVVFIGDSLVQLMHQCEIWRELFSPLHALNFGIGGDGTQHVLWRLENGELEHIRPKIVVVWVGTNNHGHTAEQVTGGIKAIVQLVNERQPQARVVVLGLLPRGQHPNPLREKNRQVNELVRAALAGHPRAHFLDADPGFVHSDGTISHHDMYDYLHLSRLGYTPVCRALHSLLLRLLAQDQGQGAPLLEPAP
TCR CD3 inh – inhibitors of human TCR-CD3 interaction, primary screen, biochemical, fluorescence, TAMRA-labeled TCR probe; actives 0.37% (n = 360,000); AID 651800, 2012; inhibition, % at 9.4 µM; in the data active = inhibition above about 19%;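 note: recombinant mutant TCR 2C K166C tagged with TAMRA read by polarization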
PAFAH2 inh – PAFAH2 enzyme inhibitors, primary screen, biochemical, fluorescence polarization, human; Platelet-activating factor acetylhydrolase 2, cytoplasmic (Homo sapiens), Q99487; recombinant PAFAH2, FP-rhodamine activity probe; inhibition, % at 3.39 µM; actives 0.99% (n = 340,000); AID 492956, 2010;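 active = inhibition above the mean over all tested compounds plus 3 SD, cut at about 30% in these data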;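 note: inhibitors block probe labeling of enzyme so polarization drops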
PAFAH1B2 inh – PAFAH1B2 enzyme inhibitors, primary screen, biochemical, fluorescence polarization, human. recombinant PAFAH1B2, FP-rhodamine activity probe. inhibition, % at 3.39 µM. actives 1.2% (n = 340,000). AID 492953, 2010;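 active = inhibition above the mean of all tested compounds plus 3 SD, cut at about 24% in these data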
Target sequence (P68402 whole entry, looked up): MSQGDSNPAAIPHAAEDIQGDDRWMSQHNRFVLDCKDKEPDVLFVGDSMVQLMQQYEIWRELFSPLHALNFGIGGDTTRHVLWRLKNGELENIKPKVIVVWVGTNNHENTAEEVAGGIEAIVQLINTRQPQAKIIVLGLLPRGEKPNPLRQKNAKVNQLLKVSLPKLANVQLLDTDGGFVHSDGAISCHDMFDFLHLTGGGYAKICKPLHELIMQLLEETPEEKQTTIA
Numbers stand for hits; . = inactive; / = not tested or not shown.

SMILES	pPAFAH FP inh	PAFAH1B3 FP inh	TCR CD3 inh	PAFAH2 inh	PAFAH1B2 inh
CCn1c(C(C)NC(=O)c2cccs2)n[nH]c1=S (stereo not given)	.	.	.	.	.
CCOC(=O)N1CCC2(CC1)C(C#N)=C(N)Oc1n[nH]c(CSc3ccc(C)cc3)c12	.	.	.	.	27
O=S(=O)(Nc1nc(-c2ccccc2)cs1)c1cc(Cl)ccc1Cl	28	.	.	.	.
Cc1cc2c(c(=O)o1)[C@@]1(C(=O)N(C)c3cc(Br)ccc31)C1=C(CCCC1=O)O2	/	/	.	/	/
Nc1nc2c(ncn2[C@@H]2O[C@H](C(=O)NCCCN3CCCC3=O)[C@@H](O)[C@H]2O)c(=O)[nH]1	/	/	.	/	/
COc1ccc(O)c(C(c2c(C)[nH][nH]c2=O)c2c(C)[nH][nH]c2=O)c1	.	38.0	.	.	26.7
CNC(=O)C(=O)Nc1nc(C23CC4CC(CC(C4)C2)C3)cs1	.	.	.	.	26
CC(C)NC(=O)NC(=O)COC(=O)c1ccc(OC(F)(F)F)cc1	.	.	.	.	.
COc1ccc(-c2ccc3c(N)c(C(=O)c4ccc(OC)c(OC)c4)sc3n2)cc1	.	.	.	.	.
Cc1cccn2c(=O)c3cc(C#N)c(=N)n(CCCN4CCOCC4)c3nc12	.	.	.	.	.
O=C(NCC1CCCCC1)c1cc(Br)ccc1Cl	.	.	.	.	.
COc1ccccc1NC(=O)C(=O)NNS(=O)(=O)c1ccc2ccccc2c1	.	.	.	.	33.7
COc1ccc(N(CC(=O)NC2CCS(=O)(=O)C2)S(=O)(=O)c2ccc(Cl)c(Cl)c2)cc1 (stereo not given)	/	.	.	.	.
CCCN(CCC)Cc1cc(=O)oc2cc(C)c(C)cc12	/	/	.	/	/
O=C(c1cc(-c2ccccc2)on1)N1CCCc2ccccc21	.	.	.	.	.
N#Cc1c(N)oc(-c2ccco2)c1-c1ccco1	.	.	.	.	.
O=C(N[C@@H](Cc1ccccc1)C(=O)N1CCN(S(=O)(=O)c2ccc(F)cc2)CC1)c1ccco1	/	.	.	.	24
O=C(NCCCN1CCOCC1)c1ccc(NS(=O)(=O)c2ccccc2)cc1	.	.	.	.	.
CCC(CC)c1nnc(NC(=O)CS(=O)(=O)c2ccccc2)s1	.	.	.	.	.
O=C1CN(C(=O)COC(=O)c2ccc([N+](=O)[O-])s2)c2ccccc2N1	.	45.8	/	32.1	.
NC(=O)[C@@H]1CCCN1C(=O)[C@H](CCc1ccccc1)NC(=O)[C@H]1O[C@@H](n2cnc3c(N)ncnc32)[C@H](O)[C@@H]1O	/	/	.	/	/
COc1ccc(C(=O)CSc2nc(C)cc(=O)[nH]2)cc1C	.	.	.	.	.
N#C/C(=C\c1ccc(OCc2ccc(Br)cc2)cc1)C(=O)Nc1cccc(C(=O)O)c1	.	.	.	.	24.2
COC1=CC(=O)c2ccccc2C1=O	.	43	/	.	.
O=C(COC(=O)CCNS(=O)(=O)c1ccccc1F)Nc1nnc(-c2ccccc2)o1	32.7	.	.	.	.
SMILES	pPAFAH FP inh	PAFAH1B3 FP inh	TCR CD3 inh	PAFAH2 inh	PAFAH1B2 inh
O=C(COC(=O)c1ccc2ncsc2c1)NCc1cccc(Cl)c1	.	.	.	.	.
O=S(=O)(Nc1ccc2cn[nH]c2c1)c1ccc(Cl)cc1	.	.	/	.	32
Cc1ccc(NC(=O)C(C)SCc2nc3sc4c(c3c(=O)[nH]2)CCCC4)nc1 (stereo not given)	.	.	.	.	29
CC(=O)c1c(C)[nH]c(C(=O)NNC(=O)c2ccc(C)cc2)c1C	.	.	.	.	.
O=S(=O)(Nc1ccc(S(=O)(=O)Nc2cccc3ccccc23)cc1)c1ccccc1	33	.	.	.	30
COc1ccccc1CN(C)C(=O)c1ccc(S(=O)(=O)NCc2ccco2)cc1	.	.	.	.	.
O=S(=O)(c1ccc(Br)cc1)N1CCN=C1SCc1cccnc1	.	.	.	.	25
C/C=C/c1ccc(OCc2cc(=O)n3cc(C)ccc3n2)c(OC)c1	.	.	.	.	.
COc1cc(NC(=O)c2ccc(COc3ccccc3Br)o2)cc(OC)c1OC	25.9	.	.	.	.
O=C(Cc1ccc(Cl)cc1)N1CCc2ccccc2C1	.	.	.	.	.
CC1=C(C(=O)OCCc2ccccc2)C(c2ccsc2)NC(=O)N1C (stereo not given)	28	.	.	.	68
O=C(COC(=O)c1cccc(S(=O)(=O)NCc2ccccc2)c1)Nc1ccccc1OC(F)F	32	.	.	43	.
O=C(CN1CCCCC1)NCC1(c2ccccc2)CCCC1	.	.	.	.	29
COC(=O)c1cc2c(c3c4cc(OC)ccc4n(S(=O)(=O)c4ccc(OC)cc4)c13)C(=O)N(Cc1ccccc1OC)C2	/	/	.	/	/
CCCCC1(C(=O)OC)NC(c2ccc(O)cc2)C2C(=O)N(c3ccccc3)C(=O)C21 (stereo not given)	.	.	.	.	.
O=C(COC(=O)c1ccc(Cl)nc1)Nc1ncc(Cl)cc1Cl	.	.	.	.	.
CCNC(=O)C1CCCN(C(=O)c2ccc(-c3ccccc3)cc2)CC1 (stereo not given)	/	/	.	/	/
Cc1csc(NC(=O)c2ccc3nc[nH]c3c2)n1	.	.	.	.	.
O=C(CCc1c[nH]c2ccccc12)Nc1ccc(Nc2cccnc2)c(Br)c1	/	/	.	/	/
CCOC(=O)c1ccc(CC(=O)c2oc3cc(O)ccc3c2C)o1	.	.	.	.	.
O=C(O)c1cc(O)ccc1NC(=O)C(c1ccccc1)c1ccccc1	.	.	.	.	24
COc1cccc(C(C[N+](=O)[O-])c2c(C)[nH]n(-c3ccccc3)c2=O)c1 (stereo not given)	.	.	.	.	.
CCNc1nc(Oc2ccc(OC)cc2)cc(C(F)(F)F)n1	33.2	.	.	.	.
C[C@@H]1ON(C)[C@H]2C[C@H]3c4[nH]c5c(-c6ccc(F)cc6)cccc5c4CCN3C(=O)[C@@H]12	/	/	.	/	/
COc1cc(C(=O)N2CCN(C3CCCCC3)CC2)cc(OC)c1OC	.	.	.	.	.
Cn1nnnc1Sc1ncnc2scc(-c3ccc(F)cc3)c12	29	.	.	.	.
CNC(=S)N(Cc1ccc(OC)cc1)C1CC(=O)N(c2ccc(Cl)cc2)C1=O (stereo not given)	.	.	.	.	33

Assay outcomes (PubChem BioAssay)
